Source: PubChem
Compounds with a hit are over-represented: about 21% of the library has one in this group of screens.
Shiga toxin inh: A qHTS for Small Molecule Inhibitors of Shiga Toxin. Vero cells, Shiga toxin protein synthesis inhibition reporter. inhibition, % at 38.7 µM. 290,000 tested, 9.2% active. AID 2315, 2010; in the data active means inhibition mostly above about 28%, no sharp cut-off; inactive means mostly below about 43%
NS1 function inh: qHTS Assay for Inhibitors of Influenza NS1 Protein Function. Potency, µM (doses to about 46.1 µM). 270,000 tested, 0.4% active. AID 2326, 2010; calls by dose curve; further: actives are rising curves; nearly all actives have a fitted effect of over 50% in size
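Recovery from NS1-induced slow growth read by OD600 in budding yeast switched to galactose assay medium (pH 6.0, -URA) at 1:100 dilution. Compound 23 nl per well; the matching strain lacking NS1 serves as control.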
CHX counter: Cycloheximide Counterscreen for Small Molecule Inhibitors of Shiga Toxin. cell reporter, cycloheximide protein synthesis inhibition counterscreen. max response, %. 300,000 tested, 12% active. AID 2314, 2010; in the data active means max response mostly above about 13%, no sharp cut-off; inactive means mostly below about 14%; further: read at 38.3 µM for the half of the compounds with a filed dose
Pf growth 96h: Primary qHTS for delayed death inhibitors of the malarial parasite plastid, 96 hour incubation; P. falciparum luciferase reporter growth, 96 h; 320,000 tested, 6.9% active; Potency, µM (doses to about 28.7 µM), most hits filed as inhibitors
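Parasite growth measured via integrated firefly luciferase reporter in P. falciparum. Infected erythrocytes at 2% hematocrit, 0.05% parasitemia final were treated 96 hours at 37 C under 5% CO2, and luminescence was read.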
Pf growth 48h: Primary qHTS for delayed death inhibitors of the malarial parasite plastid, 48 hour incubation | P. falciparum luciferase growth in erythrocytes, 48 h | Potency, µM (titrated, usually from 28.7 µM), usual class: inhibitors | 310,000 tested, 5.9% active | AID 504832, 2011
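Parasite viability was followed by luminescence of a genomically integrated firefly luciferase. Cultures held 0.1% parasitemia at 2% hematocrit (final), incubated under 5% CO2 at 37 C.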
SARS PLpro yeast: qHTS of Yeast-based Assay for SARS-CoV PLP. S. cerevisiae expressing SARS-CoV PLpro, growth rescue. Potency, µM (doses to about 32.9 µM), most hits filed as activators. 330,000 tested, 0.19% active; calls by dose curve; further: nearly all actives have a fitted effect of over 55% in size
Of the large screens only hits and unclear results are named; the others gave an inactive call. Unless noted, the call rests on the fitted dose curve; in most records, active means well fitted inhibition curve with a large enough effect; inconclusive means small, poorly fitted or top-dose-only effect, or another doubt; inactive means no such curve, though single readings can be large or run the other way.

COc1ccc(-c2nc(CSCC(=O)NC3CCCc4ccccc43)c(C)o2)cc1OC (centres undefined)	Pf growth 96h 8.28µM (no result: Pf growth 48h)
COc1ccc2c(c1)CCc1c(C(=O)N3CCOCC3)noc1-2	Shiga toxin inh 74, CHX counter 31 (no result: Pf growth 96h)
Cc1c(Cl)c([N+](=O)[O-])nn1CCCC(=O)Nc1ccc(Cl)cc1Cl	Pf growth 96h 12µM
O=C(Cc1ccc(Cl)cc1)N/N=C/c1cccc(O)c1	none
Cc1c(/C=N/n2cnnc2)c2ccccc2n1CCOc1ccccc1	Pf growth 96h inconclusive, Pf growth 48h 13.1µM (no result: NS1 function inh)
CCCCN(C(=O)c1ccc(-c2ccc([N+](=O)[O-])cc2)o1)c1c(N)n(CC(C)C)c(=O)[nH]c1=O	Pf growth 48h inconclusive (no result: Shiga toxin inh, NS1 function inh, CHX counter)
O=c1oc2cc(OCc3ccc(C(F)(F)F)cc3)ccc2cc1-c1ccccn1	none
COc1ccc(NC(=S)Nn2cnnc2)cc1OC	none
Cc1ccc(CN2CCNC(=O)C2CC(=O)N(C)C2CCOCC2)cc1 (centres undefined)	Pf growth 96h inconclusive
CCc1ccc(C(=O)c2cncc(Br)c2)cc1	Shiga toxin inh 48.7, CHX counter 35.2, Pf growth 48h inconclusive (no result: Pf growth 96h, SARS PLpro yeast)
COc1ccc(-c2cc(C(=O)N3CC(C)CC(C)C3)c3ccccc3n2)cc1OC (centres undefined)	Pf growth 96h 10µM, Pf growth 48h inconclusive (no result: Shiga toxin inh, NS1 function inh, CHX counter)
Fc1ccc(CN2CCC(Cc3ccccc3)CC2)cc1F	Pf growth 96h inconclusive
N/C(=N\OC(=O)Cc1ccc(Cl)cc1)c1cccnc1	CHX counter 15.2
COc1cccc(/C=N/Nc2snc(SC)c2C#N)c1	Shiga toxin inh 66.8, CHX counter 27.0, Pf growth 96h inconclusive
CCOc1ccc(S(=O)(=O)N(C)c2ccc(OCC(=O)NCC3CCCCC3)cc2)cc1	none (no result: Shiga toxin inh, NS1 function inh, CHX counter, Pf growth 96h, Pf growth 48h)
CN(C)c1nc2ccc(OCCN3CCCCC3)cc2s1	CHX counter 42
COC(=O)c1cc(NS(=O)(=O)c2ccc(NCc3cccnc3)c([N+](=O)[O-])c2)cc(C(=O)OC)c1	none
Cc1cc2c(=O)oc(-c3ccc(Br)cc3)nc2s1	Pf growth 48h inconclusive
O=C(CCN1CCCC1Cc1ccccc1)c1ccc2c(c1)OCCO2 (centres undefined)	Pf growth 96h inconclusive (no result: SARS PLpro yeast)
CCc1c(C(=O)OCc2ccccc2)[nH]c(C)c1C	Shiga toxin inh 67, CHX counter 43
O=C(CCN1CCc2ccccc21)c1ccc2c(c1)OCCO2	CHX counter 25.6, Pf growth 96h 2.08µM, Pf growth 48h 5.22µM
NC(=O)c1ccccc1N/C=C/C(=O)c1ccc(F)cc1	Shiga toxin inh 98.4, CHX counter 56.2
C[C@H](CO)N1C[C@H](C)[C@@H](CN(C)S(=O)(=O)c2cccs2)Oc2c(NS(=O)(=O)c3cn(C)cn3)cccc2C1=O	none (no result: Shiga toxin inh, NS1 function inh, CHX counter, Pf growth 96h, Pf growth 48h)
Brc1ccc(-c2ccc(/C=N/Nc3nncc(-c4ccccc4)n3)o2)cc1	none (no result: Pf growth 48h)
COCCCn1cc(C(=O)c2ccccc2OCC(=O)Nc2cccc(F)c2)cc(C#N)c1=O	Pf growth 96h inconclusive, Pf growth 48h inconclusive
O=C(Nc1ccccc1C(=O)NCCCN1CCOCC1)c1ccc(F)cc1	none
CCOc1ccc(/C=C2\SC(=S)NC2=O)cc1OC	Shiga toxin inh 40.8, CHX counter 14.4, Pf growth 96h 13.1µM
CCCc1ccc(Oc2cc(Cl)nc(N)n2)cc1	CHX counter 16.1, Pf growth 96h inconclusive
COc1ccc(NC(=O)CCl)cn1	Pf growth 96h 10.4µM, Pf growth 48h 8.28µM
Cc1ccccc1NC(=S)NC(NC(=O)c1ccco1)C(Cl)(Cl)Cl (centres undefined)	Pf growth 96h 9.3µM, Pf growth 48h inconclusive
CN1CCN(c2nc3c(c(=O)[nH]c(=O)n3C)n2CCSc2nnnn2-c2ccccc2)CC1	none
O=C(CCN1C(=O)c2ccc([N+](=O)[O-])cc2C1=O)Nc1ccccc1C(=O)O	none
CC(=O)CCC(=O)N1CCCC(N2CCN(c3cccc(Cl)c3)CC2)C1 (centres undefined)	none
CCCN(C(=O)c1cc(Cl)nc2ccccc12)c1c(N)n(Cc2ccccc2)c(=O)[nH]c1=O	Pf growth 96h inconclusive, Pf growth 48h inconclusive (no result: Shiga toxin inh, NS1 function inh, CHX counter)
COc1ccc(CNC(=O)CN(Cc2ccco2)C(=O)CNS(=O)(=O)c2ccc(F)cc2)cc1	none
CC(=O)N1CCc2cc(C(=O)CN3CCN(c4ccccn4)CC3)ccc21	Shiga toxin inh 76.7, CHX counter 36.6
O=C1C(Cc2ccccc2)NC(=S)N1c1ccccc1 (centres undefined)	Pf growth 48h inconclusive
C=CCC(C(=O)NC(C)c1ccccc1)C(=O)NC(C)c1ccccc1 (centres undefined)	none
N#CC(c1ccc(Cl)nn1)c1c(F)cccc1Cl (centres undefined)	none
O=C(CNCc1ccccc1)NCCCN1CCCC1=O	none
